PubChem BioAssay
The source made the active and inactive calls. Unless noted, the rule behind the calls is not given here.

Experiments:
[1] = compound effects on lung adenocarcinoma cell viability – A549, calcein-AM fluorescence, 48 h, basal, profiling panel (AID 1162); details: higher = more signal; note: test concentration not given here
[2] = compound effects on differentiated 3T3-L1 adipocyte viability – cell-based, 3T3-L1 adipocytes, calcein-AM fluorescence, 48 h, basal, profiling panel (AID 1163); details: 3T3-L1 adipocytes viability, higher = more signal; note: test concentration not given here
[3] = compound effects on hepatocellular carcinoma cell viability – HepG2, calcein-AM fluorescence, 48 h, basal, profiling panel (AID 1164); details: higher = more signal; note: test concentration not given here
[4] = compound effects on multiple myeloma cell viability – MM1S, calcein-AM fluorescence, 48 h, basal, profiling panel (AID 1165); details: higher = more signal;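 note: viability of MM1S multiple myeloma cells under basal unstimulated conditions; test concentration not given here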
[5] = calcein-AM signal in unstimulated myeloma cells – cell-based, calcein-AM fluorescence, 48 h, PK04 Diversity Set, profiling panel (AID 1166); details: RPMI8226 myeloma viability, higher = more signal;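 note: cells grown under basal conditions without added stimulus; test concentration not given here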
[6] = JC-1 mitochondrial signal, unstimulated HepG2 cells – cell-based, JC-1 fluorescence, 24 h, 100 nL compound, profiling panel (AID 1167); details: HepG2 mitochondrial potential, higher = more signal; note: test concentration not given here
[7] = JC-1 mitochondrial signal, unstimulated adipocytes – cell-based, JC-1 fluorescence, 3T3-L1 adipocytes, 24 h, 100 nL compound, profiling panel (AID 1168); details: JC-1 mitochondrial fluorescence, higher = more signal, called active from +8 up or from −8 down; note: test concentration not given here
[8] = JC-1 mitochondrial signal, unstimulated myeloma cells – cell-based, JC-1 fluorescence, RPMI8226, 24 h, 100 nL compound, profiling panel (AID 1169); details: JC-1 mitochondrial potential fluorescence, higher = more signal; note: test concentration not given here
[9] = JC-1 mitochondrial signal, unstimulated MM1S myeloma – cell-based, JC-1 fluorescence, 24 h, 100 nL compound, profiling panel (AID 1170); details: MM1S mitochondrial potential, higher = more signal; note: test concentration not given here
[10] = resazurin metabolic signal in A549 cells – cell-based, resazurin fluorescence, 24 h, PK04 Diversity Set, profiling panel (AID 1171); details: A549 viability, higher = more signal, called active from +8 up or from −8 down; note: test concentration not given here
[11] = resazurin metabolic signal in HepG2 cells – cell-based, resazurin fluorescence, 24 h, PK04 Diversity Set, profiling panel (AID 1172); details: HepG2 viability, higher = more signal; note: test concentration not given here
[12] = budding yeast growth changes without added modifier – OD600, strain BY4716, 24 h, basal condition, primary screen (AID 1173); details: S. cerevisiae BY4716 growth, OD600, 24 h; higher = more signal, called active from +8 up or from −8 down
[13] = viability profiling in MM1S myeloma cells – cell-based, resazurin fluorescence, basal, 24 h, PK04 Diversity Set, profiling panel (AID 1174); details: higher = more signal, called active from +8 up or from −8 down; note: test concentration not given here
[14] = biological target: Dihydroorotate dehydrogenase (quinone), mitochondrial (Plasmodium falciparum (isolate 3D7)) (UniProt Q08210); test: inhibition of P. falciparum DHODH – biochemical, C-terminal His tag, absorbance 600 nm, primary screen (AID 1175); details: PfDHODH enzyme, DCIP absorbance 600 nm; higher = more signal, called active from +8 up or from −8 down;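 note: recombinant parasite enzyme with a five histidine tag at its C terminus; test concentration not given here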
Dihydroorotate dehydrogenase (quinone), mitochondrial (Plasmodium falciparum (isolate 3D7)), sequence (Q08210 whole entry, looked up): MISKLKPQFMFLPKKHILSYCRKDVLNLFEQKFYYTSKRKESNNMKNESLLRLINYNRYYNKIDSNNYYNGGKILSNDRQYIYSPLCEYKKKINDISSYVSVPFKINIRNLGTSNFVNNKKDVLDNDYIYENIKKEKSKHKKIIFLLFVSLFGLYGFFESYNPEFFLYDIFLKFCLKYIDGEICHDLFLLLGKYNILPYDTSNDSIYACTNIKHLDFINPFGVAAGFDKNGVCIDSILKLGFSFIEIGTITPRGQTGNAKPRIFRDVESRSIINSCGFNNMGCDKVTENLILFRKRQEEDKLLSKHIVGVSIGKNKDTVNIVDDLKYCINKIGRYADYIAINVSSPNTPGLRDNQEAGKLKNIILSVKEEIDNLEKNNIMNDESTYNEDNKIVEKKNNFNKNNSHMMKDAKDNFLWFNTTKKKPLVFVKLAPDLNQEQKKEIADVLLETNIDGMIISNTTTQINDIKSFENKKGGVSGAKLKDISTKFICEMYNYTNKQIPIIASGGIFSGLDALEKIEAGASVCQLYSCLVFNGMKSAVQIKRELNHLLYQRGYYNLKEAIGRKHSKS

[15] = inhibition of PAO1 biofilm formation – strain PAO1, LB-PBS medium, absorbance 600 nm, primary screen (AID 1176); note: test concentration not given here; details: P. aeruginosa PAO1 growth/biofilm, A600, 12 h; higher = more signal
[16] = growth modulation of vineyard yeast isolate – strain RM11-1a, OD600, basal, 24 h, primary screen (AID 1177);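 note: cultures grown under basal conditions with no added stressor; test concentration not given here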; details: S. cerevisiae RM11-1a growth, OD600, 24 h; higher = more signal, called active from +8 up or from −8 down
[17] = growth of efflux-deficient E. coli DRC39 – strain DRC39, OD650, 24 h, E. coli filamentation inducers, primary screen (AID 1178);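 note: growth measured as culture turbidity by optical density at 650 nm; test concentration not given here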; details: E. coli DRC39 acrAB, higher = more signal, called active from +8 up or from −8 down
[18] = growth of efflux-deficient E. coli DRC39 – strain DRC39, OD650, 48 h, E. coli filamentation inducers, primary screen (AID 1179);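 note: screen aims at cell division blockers that make cells filament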; details: E. coli DRC39 delta-acrAB growth, higher = more signal, called active from +8 up or from −8 down
[19] = viability profiling in RPMI8226 myeloma cells – cell-based, resazurin fluorescence, basal, 24 h, PK04 Diversity Set, profiling panel (AID 1180); details: higher = more signal;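 note: RPMI8826 multiple myeloma cell line at 5000 cells per well; test concentration not given here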
[20] = biological target: E3 ubiquitin-protein ligase XIAP (Homo sapiens) (UniProt P98170); test: small molecules binding XIAP protein – biophysical, small-molecule microarray, fluorescence 635 nm, primary screen (AID 1181); details: higher = more signal;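 note: score merges 667 nm emission and signal to noise over triplicate slides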
E3 ubiquitin-protein ligase XIAP (Homo sapiens), sequence (P98170 whole entry, looked up): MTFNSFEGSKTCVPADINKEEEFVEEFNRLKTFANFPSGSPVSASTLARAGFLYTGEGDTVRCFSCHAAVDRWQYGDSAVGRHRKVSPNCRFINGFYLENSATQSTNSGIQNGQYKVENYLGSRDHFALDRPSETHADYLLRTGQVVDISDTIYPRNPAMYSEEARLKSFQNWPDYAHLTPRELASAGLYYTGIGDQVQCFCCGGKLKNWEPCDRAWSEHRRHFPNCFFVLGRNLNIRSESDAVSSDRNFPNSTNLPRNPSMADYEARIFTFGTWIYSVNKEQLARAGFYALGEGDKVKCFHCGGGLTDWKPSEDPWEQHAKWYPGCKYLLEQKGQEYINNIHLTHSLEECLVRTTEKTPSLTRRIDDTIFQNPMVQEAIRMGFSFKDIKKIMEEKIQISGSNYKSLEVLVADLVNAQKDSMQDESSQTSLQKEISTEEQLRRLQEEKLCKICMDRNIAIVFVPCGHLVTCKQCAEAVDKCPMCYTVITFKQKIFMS

Compound | z-score [1] | z-score [2] | z-score [3] | z-score [4] | z-score [5] | z-score [6] | z-score [7] | z-score [8] | z-score [9] | z-score [10] | z-score [11] | z-score [12] | z-score [13] | composite z-score [14] | z-score [15] | z-score [16] | z-score [17] | z-score [18] | z-score [19] | composite z-score [20]
O=C1c2ccccc2[C@](Cc2ccccc2I)(C(=O)NCCN2CCOCC2)[C@H](c2ccc(CO)cc2)N1Cc1ccccc1C(F)(F)F | 0.368 | 0.469 | -0.103 | -1.98 | -2.7 | 1.5 | 0.0392 (inactive) | -0.876 | -0.601 | -0.577 (inactive) | -0.936 | -1.14 (inactive) | -0.269 (inactive) | -0.584 (inactive) | 0.0435 (inactive) | -0.538 (inactive) | 0.0398 (inactive) | -0.46 (inactive) | -0.606 | -0.0095
CCOC(=O)C1=C[C@@H](C(C)(C)C)N(S(=O)(=O)c2ccc(C)cc2)[C@H]1c1ccc(OC)cc1 | 0.279 | -0.276 | -0.778 | -1.04 | -1.23 | 4.09 | -0.305 (inactive) | -0.589 | -0.676 | 2.62 (inactive) | -0.294 | 1.9 (inactive) | -0.0789 (inactive) | -0.0972 (inactive) | -0.473 (inactive) | 1.88 (inactive) | 0.33 (inactive) | -0.27 (inactive) | -1.23 | -0.149
COc1ccc(CCNC(=O)[C@@H]2c3ccccc3C(=O)N(Cc3cc(F)cc(C(F)(F)F)c3)[C@H]2c2ccc(CO)cc2)cc1 | 2.41 | 1.33 | 0.492 | -0.696 | 0.36 | 1.98 | 0.17 (inactive) | -0.455 | 0.558 | 1.3 (inactive) | -0.162 | -0.314 (inactive) | 0.821 (inactive) | -0.179 (inactive) | -0.121 (inactive) | -0.209 (inactive) | 0.746 (inactive) | 0.387 (inactive) | 1.16 | -0.0835
COc1ccc([Si](C)(C)[C@H]2[C@H](CC(=O)N(CCO)Cc3ccccc3)O[C@@]3(C(=O)N(Cc4ccc(N5C(=O)c6cccc7cccc5c67)cc4)c4ccccc43)[C@@H]2C)cc1 | -1.12 | 1.59 | -0.899 | -0.998 | -3.8 | 0.488 | -0.381 (inactive) | -1.05 | -0.091 | -2.22 (inactive) | -1.14 | 1.21 (inactive) | -2.21 (inactive) | -1.51 (inactive) | 0.319 (inactive) | 2.45 (inactive) | -0.838 (inactive) | -1.02 (inactive) | -2.14 | 0.177
CC(C)(C)OC(=O)CC[C@@]1(C(N)=O)N=C(c2ccc(OCCCO)cc2)O[C@@H]1c1ccccc1CN=[N+]=[N-] | 0.105 | -0.288 | 0.886 | 0.0855 | 0.116 | -1.08 | -0.216 (inactive) | 0.698 | -0.829 | 0.112 (inactive) | 0.372 | -0.0901 (inactive) | -0.599 (inactive) | -1 (inactive) | 0.122 (inactive) | 0.0861 (inactive) | -0.0622 (inactive) | 0.131 (inactive) | -0.17 | 0.119
COc1ccc(C#Cc2ccc3c(c2)[C@]2(C(=O)N3)[C@H](c3ccccc3OCCO)N3[C@H](c4ccccc4)[C@H](c4ccccc4)OC(=O)[C@H]3[C@@H]2C(=O)NC[C@H](O)c2ccccc2)cc1 | -1.22 | 0.449 | -1.88 | -2.85 | -4.12 | -1.21 | 3.95 (inactive) | -0.957 | -1.66 | -1.01 (inactive) | 0.328 | 2.05 (inactive) | -2.59 (inactive) | -17.2 (active) | 1.08 (inactive) | 2.25 (inactive) | 0.158 (inactive) | -0.438 (inactive) | -3.95 | 0.0655
COC(=O)C[C@H]1O[C@]2(C(=O)N(C)c3ccccc32)[C@@H](C)[C@@H]1[Si](C)(C)c1ccccc1 | -0.843 | 1.01 | -1.05 | -0.344 | -0.0598 | -0.57 | 0.611 (inactive) | -0.0109 | 0.425 | 1.38 (inactive) | 1.45 | -2.07 (inactive) | 0.317 (inactive) | -0.343 (inactive) | -1.24 (inactive) | -0.136 (inactive) | 0.709 (inactive) | -0.106 (inactive) | 1.22 | 0.135
COc1cc2c(cc1OC)CN(C(=O)[C@@H]1[C@H]3C(=O)O[C@H](c4ccccc4)[C@H](c4ccccc4)N3[C@H](c3ccc(O)cc3)[C@@]13C(=O)Nc1ccc(C#CC4=CCCCC4)cc13)CC2 | 0.434 | 0.641 | 0.618 | -0.126 | -1.58 | -0.948 | 0.165 (inactive) | -0.733 | 0.328 | 0.175 (inactive) | 0.192 | 0.45 (inactive) | 0.466 (inactive) | -0.151 (inactive) | 0.297 (inactive) | 1.48 (inactive) | -0.0342 (inactive) | 0.675 (inactive) | 0.233 | -0.0108
CC(C)c1ccc(NN2C(C(O)C3CCCCC3)C=CC3C(=O)N(c4ccccc4)C(=O)C32)cc1 (stereo not given) | 0.19 | -1.19 | 1.41 | -0.381 | -0.886 | -1.49 | -0.176 (inactive) | 0.227 | -1.36 | -0.519 (inactive) | -0.454 | -0.618 (inactive) | -1.12 (inactive) | -0.74 (inactive) | 1.52 (inactive) | 0.409 (inactive) | -0.148 (inactive) | 0.51 (inactive) | -0.675 | 0.0471
